Compound activity (PubChem BioAssay)
Sampled rows, rich in hits. Any-hit rate of the full collection: about 3.6%.
Peg3 promoter: Peg3 promoter-driven luciferase inhibitors, primary screen, cell-based, HeLa, luciferase luminescence | HeLa PEG-Prom luciferase reporter, overnight | inhibition, % at 20 µM | 360,000 tested, 1.7% active;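 active = inhibition of at least 50% at 20 µM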
HSP90 refold inh: HSP90 inhibitors, primary screen, cell lysate, luminescence; Rabbit reticulocyte lysate, luciferase refolding luminescence, 3 h; inhibition, % at 5.6 µM; 290,000 tested, 0.91% active; AID 1789, 2009;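 active = inhibition above the screen-wide mean plus 3 SD, computed separately per campaign, cut at about 16% in these data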;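 note: 0% = DMSO wells and 100% = 60 µM geldanamycin wells; inhibitors lower the luminescence because luciferase stays unfolded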
KKLEB tox: cytotoxicity in KKLEB CF airway cells, primary screen, cytotoxicity control for CF NF-kB inhibitor project, cell-based, uHTS, fluorescence assay plates | 360,000 tested, 0.36% active | KKLEB CF airway cells viability, ATPlite luminescence, overnight; active compounds read low; cells stimulated with P. aeruginosa culture filtrate | activity change (cytotoxicity), % at 5 µM;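 active = corrected activity change at or below -50% at 5 µM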
CF NFkB inh: inhibitors of PAF-induced NF-kB signaling, primary screen, cell-based, GFP fluorescence, uHTS; KKLEB NF-kB-GFP reporter, GFP fluorescence overnight; inhibition, % at 5 µM; 360,000 tested, 0.86% active;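 active = at least 50% inhibition at 5 µM, scaled per plate between neutral and stimulator controls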;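 note: PAF is a Pseudomonas aeruginosa culture filtrate used as stimulus; plate controls were PAF-stimulated DMSO wells for no effect and unstimulated DMSO wells for full effect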
LGR2 inh: inhibitors of bursicon-induced LGR2 CRE-luciferase signal, primary screen, cell-based, HEK293, CRE-luciferase reporter, bursicon stimulation; bursicon-stimulated, 4 h; Drosophila bursicon receptor LGR2 (rickets); inhibition, % at 9.99 µM; 380,000 tested, 0.35% active;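 active = drop in luminescence signal, shown as inhibition above about 50% in the replicate tests, limit read from the data, passing the limit was not always enough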;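 note: agonist challenge used bursicon conditioned medium at about half maximal strength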
Mdm2 MdmX PPI: inhibitors of human Mdm2-MdmX association, primary screen, cell-based, luminescence, split luciferase, SaOS-2, uHTS; SaOS-2 split-luciferase Mdm2/MdmX complementation; 330,000 tested, 3% active; inhibition, % at 8 µM; Protein Mdm4 (Homo sapiens) + E3 ubiquitin-protein ligase Mdm2 (Homo sapiens), …; AID 485346, 2010;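 active = inhibition of at least 50% at 8 µM in the primary screen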
An asterisk follows results filed as active; · = not tested or not shown.

SMILES	Peg3 promoter	HSP90 refold inh	KKLEB tox	CF NFkB inh	LGR2 inh	Mdm2 MdmX PPI
O=S(=O)(NCC(c1ccc2c(c1)OCO2)N1CCOCC1)c1ccc(Br)cc1 (configuration not stated)	11	·	-5	13	-10	33
Cc1ccc(S(=O)(=O)N2CCCCC2C)cc1[N+](=O)[O-] (configuration not stated)	5	16*	4	-10	24	1
CC(=O)c1ccc(NC(=O)CCC(=O)OCC(F)(F)C(F)F)cc1	10	17*	4	-4	·	-14
N=c1n(Cc2ccccc2)c2ccccc2n1CC(O)COc1ccccc1 (configuration not stated)	71*	1	-18	16	·	38
C[C@@H]1CN([C@@H](C)CO)C(=O)c2cc(NC(=O)CCCN(C)C)ccc2O[C@H]1CN(C)C(=O)Nc1cccc2ccccc12	·	·	·	·	0	·
C/C=C/c1cnc2c(c1)C(=O)N([C@H](C)CO)C[C@@H](C)[C@@H](CN(C)C(=O)Cc1ccccc1)O2	·	·	·	·	1	·
CC1(C)CC2(C)OC2C2(C1)N=NC(=Nc1ccccc1)O2 (configuration not stated)	73*	·	-33	49	·	·
COC(=O)C1CCC(=O)N1C(c1ccc(OC)cc1)c1cc(OC)c(OC)c(OC)c1 (configuration not stated)	-26	·	-20	52*	4	·
COc1ccc(C2NC(=O)NC(C)=C2C(=O)OC2CCCC(C)C2)cc1 (configuration not stated)	52*	-5	-11	3	18	-15
Cc1ccc(C(=O)Nc2cccc(C(F)(F)F)c2)cc1Nc1ncnc2nc[nH]c12	38	·	8	69*	11	39
Cn1cc([N+](=O)[O-])c(C(=O)Nc2ccn(Cc3c(F)c(F)cc(F)c3F)n2)n1	56*	2	4	12	·	45
CC(C)(C)C1=CC(=O)C(=O)C(C(C)(C)C)=C1	73*	3	-13	40	·	18
C[C@@H]1CN([C@@H](C)CO)S(=O)(=O)c2ccc(-c3cccnc3)cc2O[C@H]1CN(C)C(=O)NC1CCCC1	·	·	·	·	-1	·
COc1cccc(NC(=O)N(C)C[C@@H]2Oc3ncc(/C=C/c4ccccc4)cc3C(=O)N([C@@H](C)CO)C[C@H]2C)c1	·	·	·	·	0	·
CO[C@H]1CN(C)C(=O)c2cc(NS(=O)(=O)c3ccc(Oc4ccccc4)cc3)ccc2OC[C@H](C)NC[C@H]1C	·	·	·	·	22	·
O=C(C[C@H]1CC[C@@H]2[C@H](COC[C@H](O)CN2C(=O)Nc2ccc(F)cc2)O1)NCCCN1CCOCC1	·	·	·	·	6	·
COc1ccccc1CCn1cnc(-c2ccc(F)cc2)c1CC(C)C	·	·	·	·	48	·
COc1ccc(NC(=O)N(C)C[C@H]2OCCCC[C@@H](C)Oc3ccc(NC(=O)CCCN(C)C)cc3C(=O)N([C@H](C)CO)C[C@H]2C)cc1	·	·	·	·	4	·
COc1ccccc1N1CCN(C(=O)c2cccc(S(=O)(=O)N3c4ccccc4CC3C)c2)CC1 (configuration not stated)	78*	·	-7	38	35	·
CCn1c2ccccc2c2nnc(SCCCn3c(=O)[nH]c4ccccc43)nc21	50*	-2	0	-20	·	11
CCS(=O)(=O)Nc1ccc2c(c1)C(=O)N(C)[C@@H]1CC[C@@H](CC(=O)OC)O[C@@H]1CO2	·	·	·	·	11	·
CCOC(=O)c1ccc(NC(=O)c2ccccc2)cc1	-288	5	4	-4	-65	-65
C[C@@H]1CN([C@H](C)CO)C(=O)c2cc(NS(=O)(=O)c3ccccc3)ccc2O[C@@H]1CN(C)Cc1ccc(C(=O)O)cc1	·	·	·	·	-7	·
Cc1cc2sc(NC(=O)c3ccco3)nc2cc1Cl	-311	4	-2	-10	-8	0
CCOC(=O)C1=C(C)N=c2s/c(=C\c3ccc(OC(C)=O)c(OCC)c3)c(=O)n2C1/C=C/c1ccccc1 (configuration not stated)	-3	5	-2	-5	·	27
SMILES	Peg3 promoter	HSP90 refold inh	KKLEB tox	CF NFkB inh	LGR2 inh	Mdm2 MdmX PPI
Cc1noc(C)c1S(=O)(=O)Nc1cccc2c1O[C@@H](CN(C)C(=O)NC1CCCCC1)[C@@H](C)CN([C@@H](C)CO)C2=O	·	·	·	·	-12	·
O=C(NCc1ccccc1)c1sc(=S)n2c1[nH]c(=O)c1ccccc12	14	-2	-19	51*	·	5
CNC(=O)c1cccc(NC(=O)c2cc(-c3ccccc3)nc3c2cnn3C(C)C)c1	59*	·	-3	-39	-14	38
O=C(C[C@@H]1C[C@H]2c3cc(NC(=O)c4ccc5c(c4)OCO5)ccc3O[C@H]2[C@@H](CO)O1)NCc1ccc(Oc2ccccc2)cc1	·	·	·	·	53*	·
COc1cccc(-c2cn(CC[C@H]3CC[C@H](NC(=O)CN(C)C)[C@@H](CO)O3)nn2)c1	·	·	·	·	-2	·
Cn1c(SCC(=O)NCC2CCCO2)ncc(C(=O)Nc2ccc(Cl)cc2)c1=O (configuration not stated)	59*	·	-2	41	17	-16
CC(=NNc1ccc2ccccc2n1)c1ccccc1O	37	·	-37	-35	95*	·
COc1ccc(S(=O)(=O)N2Cc3ccccc3CC2C(=O)O)cc1 (configuration not stated)	10	2	14	-3	10	2
COc1ccccc1-c1ccc2n(c1=O)C[C@H]1[C@H](CO)[C@@H](C(=O)NCCCN(C)C)N(C(C)=O)[C@@H]21	·	·	·	·	5	·
COc1cc([N+](=O)[O-])cc(/C=C2/SC(=S)N(Cc3ccccc3)C2=O)c1O	51*	-2	-11	22	27	·
CCC(Sc1nc2ccncc2[nH]1)C(=O)Nc1ccc(C)c(Cl)c1 (configuration not stated)	85*	-1	0	-9	2	-4
CC(C)C(NC(=O)C12CC3CC(CC(C3)C1)C2)C(=O)N/N=C/C1=C(N2CCOCC2)C(=C\c2ccc([N+](=O)[O-])cc2)/CC1 (configuration not stated)	30	-6	-100*	91*	44	-11
CCN(CC)CCC(=O)N1C/C(=C/c2ccccc2)C(=O)/C(=C\c2ccccc2)C1	94*	·	-46	86*	92*	·
O=C1c2cccc(O)c2C(=O)c2c(O)cccc21	·	-1	·	·	·	23
Clc1ccc(OCCN2CCCCC2)cc1Cl	-3	2	1	11	0	-10
Cc1cc2oc(=O)cc(CN3CCN(C/C=C/c4ccccc4)CC3)c2cc1O	16	1	-5	-2	·	42
CCNC(=O)C[C@@H]1CC[C@@H]2[C@H](COC[C@H](O)CN2Cc2ccncc2)O1	·	·	·	·	0	·
O=C(/C=C/c1ccccc1)c1ccc2c3c(cccc13)CC2	60*	5	-18	-14	-49	-3
C[C@H]1CCCCO[C@H](CN(C)S(=O)(=O)c2ccccc2)[C@@H](C)CN([C@@H](C)CO)C(=O)c2cc(NC(=O)Nc3ccc(C(F)(F)F)cc3)ccc2O1	·	·	·	·	6	·
Fc1ccccc1/C=C/c1ccc2ccccc2n1	12	6	-32	-11	90*	-102
COc1ccc(-c2ccc(CN3C(C)C(=O)N(Cc4cn(Cc5ccco5)nn4)CCS3(=O)=O)cc2)cc1 (configuration not stated)	-14	·	-11	32	6	·
